Laboratory results as given in PubChem BioAssay.
Results filed as inconclusive are left out. The source made the active and inactive calls.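 How the source made its calls, unless noted: active means binding below the plate cutoff, the plate median minus 3 SD, with a reading above zero; inconclusive means below the plate cutoff but reading exactly zero; inactive means the rest.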

How the values were obtained:
[1] = yeast TOR pathway RPL19A-GFP modulators, primary screen, cell-based, S. cerevisiae, multiplex flow cytometry (AID 1862; in the data active means percent of DMSO control GFP below about 86%;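 further: lower values mimic rapamycin by blocking the RPL19A rise seen in DMSO cells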); conditions: S. cerevisiae RPL19A-GFP strain, flow cytometry fluorescence, 3 h; at 10 µM; stronger effect = lower value
[2] = modulators of MEP2-GFP levels in yeast, primary screen, S. cerevisiae, multiplex flow cytometry (AID 1867;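 active means GFP response, as percent of the DMSO control, above the screen-wide mean plus 3 SD, about 139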;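 further: median GFP channel fluorescence of barcode-gated MEP2-GFP cells measured by flow cytometry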); conditions: S. cerevisiae MEP2-GFP strain, 3 h, at 10 µM, stronger effect = higher value, 100% means same as DMSO wells
[3] = modulators of CIT2-GFP expression in yeast, primary screen, S. cerevisiae, GFP fusion, multiplex flow cytometry (AID 1870;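 active means percent response above a set limit, the screen-wide mean plus 3 SD, cut at about 130% in these data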;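 further: barcoded CIT2-GFP strain pooled with four other GFP strains with rapamycin as positive control; median GFP fluorescence per well over plate mean of DMSO wells so 100% = DMSO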); conditions: 3 h, at 10 µM, stronger effect = higher value
[4] = modulators of LAP4-GFP expression in yeast, primary screen, S. cerevisiae, multiplex flow cytometry (AID 1873;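 active means GFP signal, as percent of the solvent control, above the screen mean plus 3 SD, about 149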); conditions: 3 h, at 10 µM, stronger effect = higher value
[5] = modulators of AGP1-GFP expression in yeast TOR pathway, primary screen, cell-based, multiplex flow cytometry, S. cerevisiae (AID 1887;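 active means GFP signal above the screen-wide mean plus 3 SD, that is over about 124.5% of the solvent control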;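 further: AGP1-GFP fusion strain of S. cerevisiae within a five-strain barcoded multiplex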); conditions: 3 h, at 10 µM, stronger effect = higher value
[6] = inhibitors of CD8+ T cell-vesicle binding, pilot screen, LFA-1/ICAM-1 modulator project, MLPCN validation set, flow cytometry (AID 2523;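 active means response below a set limit, under 55% cells CD8-positive and vesicle-bound, and CD8 cells' 90th-percentile brightness under 279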;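 on vesicle binding response: mean PE anti-B7-1 fluorescence of CD8+ cells relative to row control; 100% = QL9-loaded vesicles with DMSO vehicle in the same plate row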); conditions: 2C mouse CD8+ T cells, at 7 µM, stronger effect = lower value; double positive events: measured here: CD8+/vesicle+ event percentage
[7] = molecular target: Integrin beta-1 (Homo sapiens) + Integrin alpha-4 (Homo sapiens) (UniProt P13612+P05556); assay: inhibition of HUTS-21 binding to VLA-4, pilot screen, VLA-4 allosteric modulator project, U937 cells, HUTS-21 mAb, flow cytometry, validation set (AID 2674;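 active means inhibition above 50%, about 3 SD of the validation set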;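 further: antibody binding induced by the VLA-4 ligand LDV present at three times its Kd; 0% = LDV ligand with antibody and no compound and 100% = antibody without LDV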); conditions: HUTS-21 LIBS mAb binding, at 6.7 µM, stronger effect = higher value, binding induced by LDV ligand
[8] = superoxide lowering in aged yeast cells, pilot screen, validation compound set (AID 2706;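 active means superoxide response below 65% of plate, a cut near 3 SD across the whole screen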;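 further: yeast exposed to compound for one week at 30 degrees C before staining; 100% = mean of all compound wells on the same plate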); conditions: S. cerevisiae aging, superoxide DHE fluorescence; at 10 µM; stronger effect = lower value
[9] = molecular target: Beta-adrenergic receptor kinase 1 (Homo sapiens) (UniProt P25098); assay: GRK2 binders displacing RNA aptamer, biochemical, validation, human GRK2, bead flow cytometry (AID 488806;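 active means aptamer binding inhibition above 30%, about 3 SD of noise from non-fluorescent compounds; inactive means inhibition at or below 30%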); conditions: bead-bound GRK2, FAM-aptamer displacement, at 10 µM, stronger effect = higher value
[10] = molecular target: Beta-2 adrenergic receptor (Homo sapiens) (UniProt P07550); assay: beta2AR agonists driving receptor internalization, pilot screen, cell-based, FAP fluorogen, flow cytometry, validation set (AID 504459;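 active means percent response above 42, roughly 3 SD of non-fluorescent test compounds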;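 further: agonist-driven loss of surface beta2AR via internalization measured by FAP dye flow cytometry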); conditions: Am2.2-beta2AR cells, FAP surface receptor flow cytometry; at 10 µM; stronger effect = higher value
[11] = molecular target: AP-2 complex subunit beta (Homo sapiens) (UniProt P63010); assay: inhibitors of arrestin peptide binding to AP2, pilot screen, biochemical, validation set, GST-AP2 beads, flow cytometry (AID 504541;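 active means inhibition above 54%, about 3 SD of non-fluorescent compounds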;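 further: AP2 carries R879A mutation and is captured from E. coli lysate; bead-bound FITC arrestin peptide fluorescence measuring arrestin peptide binding to AP2; 0% = DMSO wells and 100% = excess unlabeled arrestin peptide control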); conditions: FITC arrestin peptide, at 10 µM, stronger effect = higher value, AP2 beta2 appendage fragment, R879A mutant
[12] = yeast V-ATPase proton transport modulators, S. cerevisiae, pHLuorin, HTS validation (AID 504600; in the data active means response above about 15%;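 further: plate controls were DMSO for no effect and reference compound for full effect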); conditions: S. cerevisiae pHLuorin cytosolic pH, at 10 µM, stronger effect = higher value
[13] = tested on: anti-desmoglein-3 scFv antibody binding to human DSG3; assay: inhibitors of anti-DSG3 scFv binding to DSG3, pilot screen, biochemical, validation compound set, bead-based, flow cytometry (AID 588368); conditions: Protein G beads, DSG3-Fc, scFv-GFP binding, at 10 µM, stronger effect = lower value;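 further: signal is the median channel fluorescence of bead-bound GFP antibody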
[14] = inhibitors of fungal efflux pumps CDR1, CDR2, MDR1, pilot screen, validation compound set, multiplex, phenotypic (AID 588506;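 active means efflux inhibition above 0.42, the validation set average plus 4 SD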;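 further: Nile Red retained in cells so higher fluorescence means more efflux inhibition; 0 = negative control wells and 1 = enniatin B 25 µM full block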); conditions: S. cerevisiae pump-expressing triplex, Nile Red efflux flow cytometry; at 10 µM; stronger effect = higher value; the pumps come from Candida albicans
[15] = molecular target: ATP-binding cassette sub-family B member 6 (Homo sapiens) (UniProt Q9NP58); assay: ABCB6 transporter inhibitors, pilot screen, K562-ABCB6 cells, flow cytometry, validation set (AID 588550;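 active means inhibition above the screen-wide mean plus 3 SD, about 51%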;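 further: 0% = DMSO wells and 100% = benzethonium chloride 70 µM positive control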); conditions: K562-ABCB6 porphyrin accumulation, 1 h, at 10 µM, stronger effect = higher value
[16] = promoters of myeloid differentiation in arrested cells, primary screen, cell-based, GFP/MAC1 double positive, flow cytometry, validation set (AID 588685;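 active means differentiation response of at least 50%, scaled between solvent and reference control, from cells with both markers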;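 further: compound exposure lasts four days before antibody staining and flow analysis; 0% = DMSO wells and 100% = 5 µM fulvestrant positive control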); conditions: ER-HoxA9 marrow cells, stronger effect = higher value, normalized: vehicle 0, fulvestrant 100

Sequence of Integrin beta-1 (Homo sapiens) + Integrin alpha-4 (Homo sapiens) (P05556 whole entry, looked up): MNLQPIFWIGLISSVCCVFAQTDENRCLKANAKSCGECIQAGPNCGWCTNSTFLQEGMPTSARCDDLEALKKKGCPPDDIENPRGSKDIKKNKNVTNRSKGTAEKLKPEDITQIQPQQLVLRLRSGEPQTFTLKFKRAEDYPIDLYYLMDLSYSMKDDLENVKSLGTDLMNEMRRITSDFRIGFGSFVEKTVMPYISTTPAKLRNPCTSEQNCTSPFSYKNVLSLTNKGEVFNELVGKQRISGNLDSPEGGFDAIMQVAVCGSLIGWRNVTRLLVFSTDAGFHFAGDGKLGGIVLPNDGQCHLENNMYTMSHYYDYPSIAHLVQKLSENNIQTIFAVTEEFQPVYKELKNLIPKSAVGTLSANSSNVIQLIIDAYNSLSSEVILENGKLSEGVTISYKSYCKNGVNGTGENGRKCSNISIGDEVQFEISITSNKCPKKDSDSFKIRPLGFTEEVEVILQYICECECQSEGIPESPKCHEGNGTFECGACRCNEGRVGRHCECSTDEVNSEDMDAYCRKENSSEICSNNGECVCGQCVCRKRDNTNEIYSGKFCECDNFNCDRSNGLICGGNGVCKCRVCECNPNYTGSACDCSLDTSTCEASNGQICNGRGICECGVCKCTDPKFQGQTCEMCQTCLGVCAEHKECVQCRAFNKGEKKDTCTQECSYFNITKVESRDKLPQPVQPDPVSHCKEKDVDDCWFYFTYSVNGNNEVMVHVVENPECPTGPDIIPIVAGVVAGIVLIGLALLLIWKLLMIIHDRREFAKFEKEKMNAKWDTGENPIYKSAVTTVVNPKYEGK
Sequence of Integrin beta-1 (Homo sapiens) + Integrin alpha-4 (Homo sapiens) (P13612 whole entry, looked up): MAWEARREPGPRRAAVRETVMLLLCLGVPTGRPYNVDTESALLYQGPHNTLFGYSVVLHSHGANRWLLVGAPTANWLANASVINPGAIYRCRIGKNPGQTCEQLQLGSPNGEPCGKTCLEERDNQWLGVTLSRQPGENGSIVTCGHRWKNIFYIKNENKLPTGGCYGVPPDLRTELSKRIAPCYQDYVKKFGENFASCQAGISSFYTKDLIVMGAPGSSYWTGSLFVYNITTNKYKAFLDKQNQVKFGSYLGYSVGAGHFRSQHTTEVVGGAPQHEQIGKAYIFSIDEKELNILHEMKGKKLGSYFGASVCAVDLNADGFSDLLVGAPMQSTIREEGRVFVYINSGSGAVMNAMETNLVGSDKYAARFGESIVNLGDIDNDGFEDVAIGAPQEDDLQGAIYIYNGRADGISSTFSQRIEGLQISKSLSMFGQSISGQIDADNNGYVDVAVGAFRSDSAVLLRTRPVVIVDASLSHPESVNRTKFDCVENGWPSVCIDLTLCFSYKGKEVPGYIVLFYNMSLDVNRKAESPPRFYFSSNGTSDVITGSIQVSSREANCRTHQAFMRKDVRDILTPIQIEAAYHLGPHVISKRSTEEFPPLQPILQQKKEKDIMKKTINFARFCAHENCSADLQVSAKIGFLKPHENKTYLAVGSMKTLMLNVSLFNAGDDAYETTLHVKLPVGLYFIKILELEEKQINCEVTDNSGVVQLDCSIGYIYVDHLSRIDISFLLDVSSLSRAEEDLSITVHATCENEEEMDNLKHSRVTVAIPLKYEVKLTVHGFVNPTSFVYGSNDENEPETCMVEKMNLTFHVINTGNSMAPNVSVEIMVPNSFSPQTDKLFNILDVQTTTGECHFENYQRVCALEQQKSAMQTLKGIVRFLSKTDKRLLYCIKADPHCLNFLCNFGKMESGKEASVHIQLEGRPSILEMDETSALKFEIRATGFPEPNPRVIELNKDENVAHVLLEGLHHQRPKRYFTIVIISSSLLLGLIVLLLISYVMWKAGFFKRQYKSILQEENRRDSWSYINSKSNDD
Sequence of ATP-binding cassette sub-family B member 6 (Homo sapiens) (Q9NP58 whole entry, looked up): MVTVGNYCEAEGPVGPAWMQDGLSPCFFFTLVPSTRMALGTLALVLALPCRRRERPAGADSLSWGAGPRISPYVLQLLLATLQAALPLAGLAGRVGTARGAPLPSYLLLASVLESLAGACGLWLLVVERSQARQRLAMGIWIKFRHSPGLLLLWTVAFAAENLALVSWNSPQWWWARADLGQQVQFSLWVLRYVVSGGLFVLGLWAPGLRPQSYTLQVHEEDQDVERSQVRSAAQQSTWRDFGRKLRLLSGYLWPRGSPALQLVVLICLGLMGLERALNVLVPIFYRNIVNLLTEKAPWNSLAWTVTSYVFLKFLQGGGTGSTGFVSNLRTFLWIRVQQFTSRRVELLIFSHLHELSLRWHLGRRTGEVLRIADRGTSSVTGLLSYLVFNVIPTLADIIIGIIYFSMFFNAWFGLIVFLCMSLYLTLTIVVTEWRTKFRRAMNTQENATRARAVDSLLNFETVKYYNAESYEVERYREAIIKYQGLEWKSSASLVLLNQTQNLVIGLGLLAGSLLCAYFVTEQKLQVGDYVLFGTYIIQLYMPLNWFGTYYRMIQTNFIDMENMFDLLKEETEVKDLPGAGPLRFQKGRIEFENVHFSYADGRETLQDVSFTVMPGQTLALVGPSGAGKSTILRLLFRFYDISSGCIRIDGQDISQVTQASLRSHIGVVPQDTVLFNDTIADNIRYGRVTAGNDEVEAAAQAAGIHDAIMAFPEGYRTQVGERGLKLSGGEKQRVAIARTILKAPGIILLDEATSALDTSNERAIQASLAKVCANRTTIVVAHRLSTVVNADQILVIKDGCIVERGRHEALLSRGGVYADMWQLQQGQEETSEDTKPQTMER
Sequence of AP-2 complex subunit beta (Homo sapiens) (P63010 whole entry, looked up, the tested form may be a part, one chain of several): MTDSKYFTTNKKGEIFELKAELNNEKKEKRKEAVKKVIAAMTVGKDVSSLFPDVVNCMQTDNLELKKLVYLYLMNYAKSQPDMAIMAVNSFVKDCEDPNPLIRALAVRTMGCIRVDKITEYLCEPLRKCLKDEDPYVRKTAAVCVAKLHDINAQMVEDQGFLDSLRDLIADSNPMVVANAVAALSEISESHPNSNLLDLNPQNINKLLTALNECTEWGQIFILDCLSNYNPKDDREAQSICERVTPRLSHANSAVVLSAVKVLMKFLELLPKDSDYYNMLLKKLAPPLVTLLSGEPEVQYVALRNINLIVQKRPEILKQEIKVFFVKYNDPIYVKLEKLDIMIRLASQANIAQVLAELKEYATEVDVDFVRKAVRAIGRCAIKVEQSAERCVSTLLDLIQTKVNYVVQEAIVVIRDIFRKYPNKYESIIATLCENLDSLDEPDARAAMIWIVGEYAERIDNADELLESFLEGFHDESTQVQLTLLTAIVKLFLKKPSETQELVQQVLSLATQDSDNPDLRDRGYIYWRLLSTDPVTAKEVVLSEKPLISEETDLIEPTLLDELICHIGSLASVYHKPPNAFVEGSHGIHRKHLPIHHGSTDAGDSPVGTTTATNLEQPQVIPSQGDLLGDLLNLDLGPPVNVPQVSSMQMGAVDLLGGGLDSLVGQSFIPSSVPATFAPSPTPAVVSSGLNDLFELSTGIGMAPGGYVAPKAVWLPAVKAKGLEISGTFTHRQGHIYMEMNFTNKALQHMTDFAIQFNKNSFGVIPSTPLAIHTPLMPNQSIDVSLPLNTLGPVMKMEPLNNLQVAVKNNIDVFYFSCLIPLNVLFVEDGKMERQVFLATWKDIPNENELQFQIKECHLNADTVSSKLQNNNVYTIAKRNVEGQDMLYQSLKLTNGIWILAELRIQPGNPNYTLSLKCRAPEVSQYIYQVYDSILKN
Sequence of Beta-2 adrenergic receptor (Homo sapiens) (P07550 whole entry, looked up): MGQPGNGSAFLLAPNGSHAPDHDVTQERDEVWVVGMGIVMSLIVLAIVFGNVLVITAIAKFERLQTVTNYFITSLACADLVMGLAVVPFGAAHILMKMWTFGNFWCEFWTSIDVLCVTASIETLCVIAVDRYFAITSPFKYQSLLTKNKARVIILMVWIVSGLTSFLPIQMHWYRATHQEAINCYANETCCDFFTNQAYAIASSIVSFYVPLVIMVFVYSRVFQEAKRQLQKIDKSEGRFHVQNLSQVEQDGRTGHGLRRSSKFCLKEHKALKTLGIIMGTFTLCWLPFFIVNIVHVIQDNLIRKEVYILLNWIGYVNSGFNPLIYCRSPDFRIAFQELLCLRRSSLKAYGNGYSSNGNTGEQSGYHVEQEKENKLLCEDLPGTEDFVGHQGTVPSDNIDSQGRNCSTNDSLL
Sequence of Beta-adrenergic receptor kinase 1 (Homo sapiens) (P25098 whole entry, looked up): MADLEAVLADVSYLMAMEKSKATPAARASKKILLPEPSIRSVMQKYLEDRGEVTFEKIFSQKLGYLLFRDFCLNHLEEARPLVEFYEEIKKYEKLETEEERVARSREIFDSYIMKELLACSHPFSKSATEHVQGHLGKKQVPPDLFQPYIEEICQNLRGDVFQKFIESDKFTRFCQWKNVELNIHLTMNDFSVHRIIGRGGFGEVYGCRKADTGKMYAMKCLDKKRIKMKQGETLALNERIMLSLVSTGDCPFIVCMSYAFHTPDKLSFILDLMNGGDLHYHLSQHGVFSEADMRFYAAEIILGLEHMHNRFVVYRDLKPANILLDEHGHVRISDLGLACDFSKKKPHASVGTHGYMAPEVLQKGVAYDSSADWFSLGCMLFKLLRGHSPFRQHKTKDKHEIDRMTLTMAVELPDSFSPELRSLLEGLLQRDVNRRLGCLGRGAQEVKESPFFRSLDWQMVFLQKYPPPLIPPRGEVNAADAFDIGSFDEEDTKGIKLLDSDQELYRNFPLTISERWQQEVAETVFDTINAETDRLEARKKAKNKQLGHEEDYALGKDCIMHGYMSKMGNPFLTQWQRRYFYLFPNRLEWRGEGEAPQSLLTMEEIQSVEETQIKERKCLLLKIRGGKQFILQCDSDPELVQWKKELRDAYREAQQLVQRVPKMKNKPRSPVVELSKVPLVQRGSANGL

Row | SMILES | percent of DMSO control GFP [1] | GFP response vs DMSO [2] | percent response of DMSO control [3] | GFP response vs DMSO [4] | GFP response, % of DMSO [5] | double positive events [6] [%] | vesicle binding response [6] | inhibition [7] | superoxide response (% of plate) [8] | aptamer binding inhibition [9] | response [10] | inhibition [11] | response [12] | binding (% of control) [13] | efflux inhibition (fraction of control) [14] | inhibition [15] | differentiation response [16]
1 | CC(=O)NC(NC(=S)N1CCCCCC1)C(Cl)(Cl)Cl (centres undefined) | 102% (inactive) | 104% (inactive) | 98.9% (inactive) | 95.3% (inactive) | 99.5% (inactive) | 64.5 | 126% (inactive) | -20.2% (inactive) | 104% (inactive) | 0% (inactive) | 2.95% (inactive) | -7.04% (inactive) | 0.33% (inactive) | 94.8% (inactive) | 0.05 (inactive) | -1% (inactive) | 6.11% (inactive)
2 | COc1cc(C=NCC2OCCc3ccccc32)cc(OC)c1 (centres undefined) | 99% (inactive) | 105% (inactive) | 95.8% (inactive) | 117% (inactive) | 100% (inactive) | 57.8 | 136% (inactive) | -1.79% (inactive) | 101% (inactive) | 4% (inactive) | 4.4% (inactive) | 17.8% (inactive) | 1.44% (inactive) | 103% (inactive) | -0.46 (inactive) | -47% (inactive) | -7.2% (inactive)
3 | Cc1ccc(C(=O)Nc2ccccc2C(=O)NC(C(=O)O)C(C)C)cc1 (centres undefined) | 96.7% (inactive) | 109% (inactive) | 89.1% (inactive) | 115% (inactive) | 101% (inactive) | 57.3 | 175% (inactive) | -19.5% (inactive) | 116% (inactive) | 3% (inactive) | -2.49% (inactive) | 10.5% (inactive) | 0.12% (inactive) | 99.1% (inactive) | -0.06 (inactive) | 3% (inactive) | -13.6% (inactive)
4 | COc1ccc(NC(=O)C2CCCN2C(=O)OC(C)(C)C)cc1 (centres undefined) | 102% (inactive) | 102% (inactive) | 100% (inactive) | 92.3% (inactive) | 99.9% (inactive) | 69.5 | 107% (inactive) | 2.55% (inactive) | 53.3% (active) | 0% (inactive) | -5.75% (inactive) | -4.29% (inactive) | -0.27% (inactive) | 102% (inactive) | -0.38 (inactive) | 8% (inactive) | -5.68% (inactive)
5 | COc1cc2[nH]c3c(=O)n(CCN4CCOCC4)cnc3c2cc1OC | 101% (inactive) | 96.3% (inactive) | 101% (inactive) | 101% (inactive) | 99.4% (inactive) | 60.3 | 172% (inactive) | -7.25% (inactive) | 98.5% (inactive) | 3% (inactive) | -0.47% (inactive) | 13.5% (inactive) | -1.31% (inactive) | 102% (inactive) | -0.17 (inactive) | 5% (inactive) | 4% (inactive)
6 | COc1ccc(/C=C\c2cc(OC)c(OC)cc2CC[N+](C)(C)C)cc1OC | 96.3% (inactive) | 102% (inactive) | 101% (inactive) | 122% (inactive) | 103% (inactive) | 57.8 | 216% (inactive) | -4.52% (inactive) | 108% (inactive) | -3% (inactive) | -7.25% (inactive) | -9.15% (inactive) | 0.95% (inactive) | 103% (inactive) | 0.26 (inactive) | 2% (inactive) | -0.8% (inactive)
7 | C/C(=N\NC(=O)c1ccccc1[N+](=O)[O-])c1ccc(Br)s1 | 98.4% (inactive) | 107% (inactive) | 107% (inactive) | 100% (inactive) | 101% (inactive) | 57.5 | 94.2% (inactive) | 0.25% (inactive) | 97.9% (inactive) | 2% (inactive) | -0.6% (inactive) | 7.49% (inactive) | -4.2% (inactive) | 95.7% (inactive) | -0.235 (inactive) | -10% (inactive) | -4.57% (inactive)
